Measured values published in PubChem BioAssay.
“And” between values parts separate entries of the source, which are not always exact repeats. Equal values may be shown once. For some of these results: Entries with a potency or affinity are not part of this list. A structure can be active in one record and inactive in another. The source made the active and inactive calls.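 Rule for the calls, unless noted: active = normalized viability below 100% at a tested concentration; inactive = the rest.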

Legend:
[1] = target: 6-phosphogluconate dehydrogenase, decarboxylating (Homo sapiens) (UniProt P52209); assay: inhibition of human phosphogluconate dehydrogenase – biochemical, recombinant enzyme, NADPH absorbance, primary screen (AID 1159550;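 active = at least 20% inhibition of 6-phosphogluconate dehydrogenase activity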); conditions: recombinant 6PGD, NADPH absorbance 341 nm; at 10 µM; stronger effect = higher value
[2] = EMT-state selective cytotoxicity in co-culture – imaging, PC-3E GFP, TEM4-18 mCherry, primary screen (AID 1345086;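 active = compounds killing one labelled cell type while sparing the other, by normalised counts and ratio limits, not self-fluorescent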;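 for all read-outs here: cells exposed to compound for 72 h before imaging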;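 for red/green cell ratio (normalised): normalised mesenchymal count divided by normalised epithelial count so high means epithelial killing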); conditions: PC-3E GFP / TEM4-18 mCherry co-culture, imaging cell counts, at 1 µM; for red/green cell ratio (normalised): actives lie on both sides, counts scaled to control wells, 1 = unselective
[3] = viability loss with induced miR-34 in A549 – imaging, A549 dox-inducible miR-34, nuclei and caspase counts, primary screen (AID 1347080;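 active = compounds whose cell count with miR-34 switched on is under 0.7 times the count with it off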); conditions: A549 miR-34 inducible, Hoechst nuclei count, 48 h
[4] = blockers of polyQ-driven CASP3 activation – cell-based (AID 1583); conditions: polyglutamine-induced caspase-3 activation, cell assay; stronger effect = higher value;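 tested at 10 µM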
[5] = yeast 75Q aggregation reduction – 75Q-TubU reporter (AID 1593); conditions: Yeast 75Q polyglutamine aggregation reporter
[6] = restoration of touch response, mutant HTT neurons – whole organism, C. elegans mechanosensory neurons, N-terminal huntingtin (AID 1599); conditions: C. elegans polyQ-huntingtin mechanosensory neurons, stronger effect = higher value
[7] = blockers of cytochrome c efflux from mitochondria – biochemical, purified mitochondria (AID 1603); conditions: stronger effect = lower value;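 note: mouse liver mitochondria challenged with calcium chloride; signal normalized to the plate average as 100%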
[8] = polyglutamine aggregate formation blockers (AID 1604); conditions: polyglutamine-induced protein aggregation inhibition assay; stronger effect = higher value; tested at 2.5 µM
[9] = glutamate transport activators, MN-1 cells, MN-1 cell line (AID 1612); conditions: MN-1 motor neuron cells, stronger effect = higher value;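 note: tested at 1 µM final; 0% = mean of DMSO vehicle wells on each plate; positive means more glutamate uptake than control and negative means less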
[10] = GFP-Q80 aggregate reduction, neuronal-like cells, cell-based, NGF-treated PC12, GFPQ80 (AID 1614); conditions: PC12 NGF-treated GFP-polyQ80 inclusion reduction;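 note: lower means fewer inclusions and 0 means no inclusions at all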
[11] = 75Q-TubH aggregate inhibition, S. cerevisiae, yeast (AID 1616); conditions: S. cerevisiae 75Q-TubH polyglutamine aggregation suppression; stronger effect = higher value
[12] = P. berghei load reduction in hepatocytes – cell-based, HepG2, luciferase luminescence, HepG2 viability, primary screen (AID 624349; in the data active = parasite load remaining mostly below about 12%, no sharp cut-off; inactive = mostly above about 10%;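 note: 100% = mean of DMSO negative control wells on the same plate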); conditions: P. berghei liver stage in HepG2, luciferase luminescence, concentration not given here; parasite load remaining: stronger effect = lower value; viability: measured here: HepG2 viability without parasites
[13] = MELAS cybrid and Rieske KO viability enhancers – cell-based, MELAS cybrids, Rieske KO mouse fibroblasts, CellTiter-Glo, primary screen (AID 1508586;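 active = mean z-score across replicates of 1.96 or higher in either the MELAS or the Rieske mutant cell line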;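 note: z relative to plate mean and SD of compound and empty wells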); conditions: low glucose
[14] = target: NAD(+) hydrolase SARM1 (Homo sapiens) (UniProt Q6SZW1); assay: blocking NAD cleavage by SARM1 SAM-TIR – cell lysate, NAD-Glo luminescence (AID 1508614;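 active = compound whose remaining NAD level is above about 45 nM, limit read from the data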;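 note: higher remaining NAD means stronger inhibition of SARM1 NADase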); conditions: SAM-TIR HEK293T lysate NADase, at 1 µM, stronger effect = higher value
[15] = target: Mitogen-activated protein kinase 7 (Homo sapiens) (UniProt Q13164); assay: Gal4-ERK5 driven luciferase induction – cell-based, HTS, primary screen (AID 1508626;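 active = luciferase signal above three times the same-plate solvent-only control wells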;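 note: luciferase driven by Gal4-ERK5 fusion binding five Gal4 sites before minimal TATA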); conditions: HeLa Gal4-ERK5 transactivation, 18 h, at 5 µM, stronger effect = higher value
[16] = drug combination growth inhibition, ovarian cancer – cell-based, oncology-focused library, rucaparib conditional, profiling panel (AID 1508598); conditions: patient-derived ovarian cancer cells, CellTiter-Glo viability, 144 h, stronger effect = lower value
[17] = measured here: epithelial PC-3E GFP cell survival
[18] = measured here: mesenchymal TEM4-18 mCherry cell survival
[19] = stronger effect = lower value, cell number ratio, induced over uninduced
[20] = measured here: relative caspase fold change +Dox/-Dox
[21] = measured here: total cells with miR-34 induction, stronger effect = lower value
[22] = measured here: total cells without miR-34 induction
[23] = MELAS cybrid survival, CellTiter-Glo 48 h, stronger effect = higher value
[24] = Rieske KO mouse fibroblast survival, CellTiter-Glo 72 h

6-phosphogluconate dehydrogenase, decarboxylating (Homo sapiens), sequence (P52209 whole entry, looked up): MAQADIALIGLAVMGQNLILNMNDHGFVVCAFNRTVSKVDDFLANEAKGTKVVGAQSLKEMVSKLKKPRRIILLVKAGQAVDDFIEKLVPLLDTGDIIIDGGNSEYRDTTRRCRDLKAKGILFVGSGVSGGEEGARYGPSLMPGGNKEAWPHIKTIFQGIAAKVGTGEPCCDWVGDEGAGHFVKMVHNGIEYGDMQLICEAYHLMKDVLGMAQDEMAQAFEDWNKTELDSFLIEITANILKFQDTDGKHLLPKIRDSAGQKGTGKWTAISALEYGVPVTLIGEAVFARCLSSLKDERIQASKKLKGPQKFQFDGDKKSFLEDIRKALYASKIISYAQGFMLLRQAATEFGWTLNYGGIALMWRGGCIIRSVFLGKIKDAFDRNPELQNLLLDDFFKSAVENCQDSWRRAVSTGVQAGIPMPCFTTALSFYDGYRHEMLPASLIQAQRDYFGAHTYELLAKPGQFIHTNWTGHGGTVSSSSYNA
Mitogen-activated protein kinase 7 (Homo sapiens), sequence (Q13164 whole entry, looked up, the tested form may be a part): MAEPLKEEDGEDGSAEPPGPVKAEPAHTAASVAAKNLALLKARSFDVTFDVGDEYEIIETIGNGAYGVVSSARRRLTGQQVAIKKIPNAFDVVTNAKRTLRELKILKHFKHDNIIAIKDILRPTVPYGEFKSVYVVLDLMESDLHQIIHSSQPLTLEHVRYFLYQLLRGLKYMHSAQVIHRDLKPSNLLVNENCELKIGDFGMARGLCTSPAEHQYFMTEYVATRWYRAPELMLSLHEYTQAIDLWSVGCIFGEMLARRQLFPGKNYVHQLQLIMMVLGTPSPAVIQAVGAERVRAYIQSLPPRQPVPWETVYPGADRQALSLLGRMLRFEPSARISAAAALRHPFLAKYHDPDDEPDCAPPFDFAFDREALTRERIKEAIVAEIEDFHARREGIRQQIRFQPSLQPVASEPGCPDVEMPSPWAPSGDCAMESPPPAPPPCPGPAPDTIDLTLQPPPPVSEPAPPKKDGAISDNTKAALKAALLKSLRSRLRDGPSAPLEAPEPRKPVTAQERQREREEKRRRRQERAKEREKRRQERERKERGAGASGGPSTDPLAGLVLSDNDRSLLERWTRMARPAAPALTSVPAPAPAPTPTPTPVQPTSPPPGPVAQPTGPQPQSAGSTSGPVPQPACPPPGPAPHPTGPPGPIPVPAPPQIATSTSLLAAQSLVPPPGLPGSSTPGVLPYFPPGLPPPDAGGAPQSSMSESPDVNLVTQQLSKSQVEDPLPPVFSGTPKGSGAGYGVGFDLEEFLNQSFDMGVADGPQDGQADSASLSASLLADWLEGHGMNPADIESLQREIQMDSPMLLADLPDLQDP
NAD(+) hydrolase SARM1 (Homo sapiens), sequence (Q6SZW1 whole entry, looked up, the tested form may be a part): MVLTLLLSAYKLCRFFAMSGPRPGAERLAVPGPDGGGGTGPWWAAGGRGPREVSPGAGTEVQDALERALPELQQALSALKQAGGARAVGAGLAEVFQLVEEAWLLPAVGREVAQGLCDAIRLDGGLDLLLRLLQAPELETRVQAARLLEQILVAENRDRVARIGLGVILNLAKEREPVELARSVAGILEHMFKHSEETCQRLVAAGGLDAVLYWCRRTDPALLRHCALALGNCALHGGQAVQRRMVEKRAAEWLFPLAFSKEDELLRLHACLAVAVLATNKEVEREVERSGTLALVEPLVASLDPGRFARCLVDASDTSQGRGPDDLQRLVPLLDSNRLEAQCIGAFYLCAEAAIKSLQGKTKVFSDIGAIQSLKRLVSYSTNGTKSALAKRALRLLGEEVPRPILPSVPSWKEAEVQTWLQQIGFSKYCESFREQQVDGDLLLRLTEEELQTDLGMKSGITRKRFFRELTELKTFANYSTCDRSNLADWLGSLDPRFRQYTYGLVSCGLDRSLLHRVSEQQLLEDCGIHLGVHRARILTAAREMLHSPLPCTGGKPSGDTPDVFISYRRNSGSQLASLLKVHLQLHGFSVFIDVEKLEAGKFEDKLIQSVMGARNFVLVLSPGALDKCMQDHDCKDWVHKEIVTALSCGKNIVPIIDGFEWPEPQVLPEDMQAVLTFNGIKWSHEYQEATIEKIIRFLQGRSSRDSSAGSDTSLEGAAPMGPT

## CC(=O)[C@@]1(O)CCC2C3CCC4=CC(=O)CC[C@]4(C)C3CC[C@@]21C (some centres undefined)
[1]
  inhibition: 7.07% (inactive)
[2]
  red/green cell ratio (normalised): 0.98 (inactive)
[2]; [17]
  normalised cell number: 0.94
[2]; [18]
  normalised cell number: 0.92
[3]; [19]
  fold change: 0.883 (inactive)
[3]; [20]
  fold change: 0.857
[3]; [21]
  cell count: 7810
[3]; [22]
  cell count: 8840

## CC[C@H]1OC(=O)[C@H](C)[C@@H](O[C@H]2C[C@@](C)(OC)[C@@H](O)[C@H](C)O2)[C@H](C)[C@@H](O[C@@H]2O[C@H](C)C[C@H](N(C)C)[C@H]2O)[C@](C)(O)C[C@@H](C)C(=O)[C@H](C)[C@@H](O)[C@]1(C)O
[4]
  inhibition: -6% and 7.62% and 29.3%
[5]
  score: 1 and 1.46 and 0.46
[6]
  rescue above control: 2.19 and 2 and 0.57
[7]
  cytochrome c release ratio: 1.13 and 0.65 and 0.96
[8]
  inhibition of aggregation: 76.2% and 28.2% and 15.7%
[9]
  glutamate uptake change: -4.4% and 1.02% and 35.1%
[10]
  inclusion score: 2
[11]
  aggregation suppression score: 0.915 and 1.27 and 0.716
[12]
  parasite load remaining: 44.8% (inactive) and 99.9% (inactive) and 62.2% (inactive)
  viability: 44.6% and 74.8% and 115%
[1]
  inhibition: 2.57% (inactive) and -12% (inactive)
[2]
  red/green cell ratio (normalised): 1.08 (inactive) and 0.76 (inactive)
[2]; [17]
  normalised cell number: 0.96 and 0.98
[2]; [18]
  normalised cell number: 1.03 and 0.74
[3]; [19]
  fold change: 0.923 (inactive) and 0.889 (inactive) and 0.914 (inactive)
[3]; [20]
  fold change: 0.947 and 1.27 and 1.04
[3]; [21]
  cell count: 7930 and 8750 and 10800
[3]; [22]
  cell count: 8590 and 9850 and 11800
[13]; [23]
  z-score: -0.415 (inactive)
[13]; [24]
  z-score: -0.471
[14]
  remaining NAD: 85 nM (active) and 10 nM (inactive)
[15]
  luciferase signal: 60 AU (inactive)

## c1ccc2c(Cc3c[nH]c4ccccc34)c[nH]c2c1
[1]
  inhibition: 2.37% (inactive)
[2]
  red/green cell ratio (normalised): 0.91 (inactive)
[2]; [17]
  normalised cell number: 1.11
[2]; [18]
  normalised cell number: 1.01
[3]; [19]
  fold change: 0.926 (inactive)
[3]; [20]
  fold change: 0.966
[3]; [21]
  cell count: 4780
[3]; [22]
  cell count: 5160

## COc1cc(O)c2c(c1)C(=O)c1cc(C)cc(O)c1C2=O
[1]
  inhibition: 36.5% (active)
[2]
  red/green cell ratio (normalised): 1 (inactive)
[2]; [17]
  normalised cell number: 1
[2]; [18]
  normalised cell number: 1.01
[3]; [19]
  fold change: 0.975 (inactive)
[3]; [20]
  fold change: 0.792
[3]; [21]
  cell count: 9920
[3]; [22]
  cell count: 10200
[13]; [23]
  z-score: -0.364 (inactive)
[13]; [24]
  z-score: 0.659
[15]
  luciferase signal: 212 AU (inactive)

## Cc1cc(O)c2c(c1)C(=O)c1cccc(O)c1C2=O
[1]
  inhibition: 2.69% (inactive)
[2]
  red/green cell ratio (normalised): 1.03 (inactive)
[2]; [17]
  normalised cell number: 0.99
[2]; [18]
  normalised cell number: 1.02
[3]; [19]
  fold change: 0.938 (inactive)
[3]; [20]
  fold change: 0.889
[3]; [21]
  cell count: 10200
[3]; [22]
  cell count: 10900
[13]; [23]
  z-score: -0.322 (inactive)
[13]; [24]
  z-score: 0.837
[16]; at 0.000305 µM, OCI-C5x cells, with rucaparib 10 µM, 100% = cells with rucaparib alone
  viability: 120% (inactive)
[16]; at 0.000305 µM, OCI-C5x cells, without rucaparib
  viability: 106% (inactive)
[16]; at 0.000305 µM, OCI-P5x cells, with rucaparib 20 µM, 100% = cells with rucaparib alone
  viability: 93.2% (active)
[16]; at 0.000305 µM, OCI-P5x cells, without rucaparib
  viability: 92.5% (active)
[16]; at 0.00122 µM, OCI-C5x cells, with rucaparib 10 µM, 100% = cells with rucaparib alone
  viability: 115% (inactive)
[16]; at 0.00122 µM, OCI-C5x cells, without rucaparib
  viability: 113% (inactive)
[16]; at 0.00122 µM, OCI-P5x cells, with rucaparib 20 µM, 100% = cells with rucaparib alone
  viability: 92.4% (active)
[16]; at 0.00122 µM, OCI-P5x cells, without rucaparib
  viability: 95.7% (active)
[16]; at 0.00488 µM, OCI-C5x cells, with rucaparib 10 µM, 100% = cells with rucaparib alone
  viability: 117% (inactive)
[16]; at 0.00488 µM, OCI-C5x cells, without rucaparib
  viability: 112% (inactive)
[16]; at 0.00488 µM, OCI-P5x cells, with rucaparib 20 µM, 100% = cells with rucaparib alone
  viability: 94.8% (active)
[16]; at 0.00488 µM, OCI-P5x cells, without rucaparib
  viability: 102% (inactive)
[16]; at 0.0195 µM, OCI-C5x cells, with rucaparib 10 µM, 100% = cells with rucaparib alone
  viability: 115% (inactive)
[16]; at 0.0195 µM, OCI-C5x cells, without rucaparib
  viability: 103% (inactive)
[16]; at 0.0195 µM, OCI-P5x cells, with rucaparib 20 µM, 100% = cells with rucaparib alone
  viability: 104% (inactive)
[16]; at 0.0195 µM, OCI-P5x cells, without rucaparib
  viability: 104% (inactive)
[16]; at 0.0781 µM, OCI-C5x cells, with rucaparib 10 µM, 100% = cells with rucaparib alone
  viability: 112% (inactive)
[16]; at 0.0781 µM, OCI-C5x cells, without rucaparib
  viability: 113% (inactive)
[16]; at 0.0781 µM, OCI-P5x cells, with rucaparib 20 µM, 100% = cells with rucaparib alone
  viability: 105% (inactive)
[16]; at 0.0781 µM, OCI-P5x cells, without rucaparib
  viability: 107% (inactive)
